Experimental data from PubChem BioAssay AID2013 (Sanford-Burnham Center for Chemical Genomics, 2009).
Screen size: about 290,000 compounds; about 370 (0.13%) were called active. This is one part of a sample in which actives are shown more often than they occur. Results with a measured potency or affinity are listed apart. Unmarked numbers belong to inactive results.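 Rule for the calls: active = spots per cell inhibited over 60%, with over 100 cells counted and total cytoplasm intensity under 500,000; inconclusive = wells with under 100 cells, flagged as likely toxic; inactive = the rest.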

Molecular target: G-protein coupled receptor 55 (Homo sapiens) (UniProt Q9Y2T6)
Test: inhibition of LPI-stimulated GPR55 beta-arrestin translocation – imaging, U2OS, beta-arrestin-GFP, LPI agonist, primary screen (AID 2013);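 note: U2OS cells stably carrying GPR55 and arrestin-GFP stimulated by 5 µM LPI near EC80; imaged beta-arrestin-GFP aggregate spots per cell after agonist stimulation; plate controls were LPI-stimulated DMSO wells for no effect and DMSO wells without LPI for full effect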
Settings: LPI antagonism, at 10 µM, hits give high values

Sequence of G-protein coupled receptor 55 (Homo sapiens) (Q9Y2T6 whole entry, looked up): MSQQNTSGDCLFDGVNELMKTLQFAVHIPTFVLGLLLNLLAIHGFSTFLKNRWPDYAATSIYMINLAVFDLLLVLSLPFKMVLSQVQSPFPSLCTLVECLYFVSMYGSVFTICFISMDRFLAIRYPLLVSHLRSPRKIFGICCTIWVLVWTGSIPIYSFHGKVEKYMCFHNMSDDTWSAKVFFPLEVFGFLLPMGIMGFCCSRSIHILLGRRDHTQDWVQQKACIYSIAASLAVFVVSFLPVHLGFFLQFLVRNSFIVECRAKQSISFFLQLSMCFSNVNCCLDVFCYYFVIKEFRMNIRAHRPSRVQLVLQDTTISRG

| SMILES | inhibition |
| --- | --- |
| COC(=O)c1c(NC(NC(=O)C(C)C)C(Cl)(Cl)Cl)sc2c1CCCC2 (stereo unspecified) | 76.3% (active) |
| CCc1oc(C(=O)O)cc1COC | 3.5% |
| COc1cccc(C(=O)Nc2cc(C(=O)NCc3ccc(C)cc3)ccc2N2CCC3(CC2)CC(c2ccccc2)=NO3)c1 | 10.8% |
| CC1(C)Cc2ccccc2-c2nc3ccccc3c(=O)n21 | 0.3% |
| Cc1ccccc1NC(=S)N(CCCN1CCOCC1)Cc1cccs1 | 54.6% |
| O=C(NC1CCCN(c2ccc(C(F)(F)F)cn2)C1)c1cc(Cl)ccc1F (stereo unspecified) | 9.1% |
| O=C(O)c1ccc(NC(=S)NC(=O)c2cccc(COc3ccccc3)c2)cc1 | -20.3% |
| COC(=O)c1c(C(C)=O)c(C)n(C)c1C | 9.9% |
| COc1ccc(-c2c(-c3ccc(OCC(=O)NN)cc3O)n[nH]c2C)cc1 | -11.9% |
| Cc1ccc(/C=c2\s/c(=C(/C#N)C(=O)N3CCCC3)n(Cc3ccco3)c2=O)s1 | 5.1% |
| Cc1ccccc1N1CCN(C(=O)C2CCC(=O)N(C3CCCC3)C2)CC1 (stereo unspecified) | 5.6% |
| O=S(=O)(CCC1CCCCN1)c1ccccc1 (stereo unspecified) | 0.5% |
| O=C(Nc1ccccc1Cl)Nc1ccccc1Cl | 1.2% |
| O=C(N/N=C/c1cccn1-c1ccc([N+](=O)[O-])cc1)C(O)c1ccccc1 (stereo unspecified) | 16.8% |
| O=c1[nH]c2ccccc2nc1-c1ccccc1 | 5.1% |
| CC(=O)c1ccc(N2CCN(C3CCC(C(C)(C)C)CC3)CC2)cc1 (stereo unspecified) | 9% |
| CN(C)/C=N/c1[nH]ncc1C#N | -2% |
| O=C(Nc1nnc(-c2ccccc2)o1)c1cc(Cl)sc1Cl | -2.3% |
| CCOc1ccc(NC(=O)c2c[nH]n3c(=O)cc(C4CCN(C(=O)OC(C)(C)C)CC4)nc23)cc1 | 16.4% |
| Cc1ccc2nc3c(cc(C(=O)NCc4ccco4)c(=N)n3Cc3ccco3)c(=O)n2c1 | 23.2% |
| COc1cc(/C=C(\C#N)C(N)=O)ccc1OS(=O)(=O)c1ccc(C)cc1 | 28.6% |
| COc1ccc(Oc2c(-c3ccc(O)cc3O)n[nH]c2C)cc1 | 11% |
| Cc1ccc(NC(=O)CSc2nnc3n2CCCCC3)cc1 | 4.6% |
| CN(C)c1cc(Nc2cccc(O)c2)c([N+](=O)[O-])c2nonc12 | -9.3% |

| SMILES | inhibition |
| --- | --- |
| O=C(CSc1ccccc1C(=O)N1CCCCC1)NCC1CCCCC1 | 15.6% |
| O=C(Nc1ccccc1O)c1ccc2c(c1)C(=O)N(Cc1ccco1)C2=O | 1.9% |
| COc1ccc(-n2ncc(C(=O)NC3CC3)c2C2CCN(C(=O)OC(C)(C)C)CC2)cc1 | 12.4% |
| Cc1[nH]c2ccccc2c1C(=O)C(=O)N1CCN(C)CC1 | 8.2% |
| COc1ccc(Cc2nnc(-c3ccccc3)o2)cc1 | -5.3% |
| CC(C)(C)c1ccc(CN(Cc2ccco2)Cc2nnnn2C2CCCC2)cc1 | 19.2% |
| Cc1ccc(SCc2cn3cccnc3n2)cc1 | -13.1% |
| CN1CCN(CCCNC(=O)c2ccc(/C=C3\Sc4ccccc4N(Cc4ccc(F)cc4)C3=O)cc2)CC1 | 6.1% |
| COc1ccc(Br)cc1/C=N/Nc1cccc(C(=O)O)c1 | 1% |
| CC(=O)NC1=NC(=O)/C(=C/c2cc(C)n(-c3cccc(C(=O)O)c3)c2C)S1 | -3.4% |
| Cc1ccc(-c2csc3ncnc(SCc4ccc(C(=O)O)cc4)c23)cc1 | 10% |
| CCc1nnc(NS(=O)(=O)c2ccc(NC(=O)Nc3ccc(OC)cc3)cc2)s1 | -0.7% |
| C=CS(=O)(=O)c1ccc(Oc2ccc(S(=O)(=O)C=C)cc2)cc1 | 70.4% (active) |
| CCOc1cccc(OCCNC2CCCC2)c1 | -14.7% |
| O=C(Nc1ccc(Nc2ccccc2)cc1)c1ccc(Cl)c([N+](=O)[O-])c1 | 12% |
| CCN(c1cccc(C)c1)S(=O)(=O)c1ccc2c(c1)oc(=O)n2C | 1.9% |
| CCN(CC)S(=O)(=O)c1cc(C(=O)Nc2cc(C)[nH]n2)ccc1Cl | 17.6% |
| CC(=O)c1c(C)nc2ccccn12 | 5.4% |
| Cc1oc(-c2cccc(Cl)c2)nc1CS(=O)(=O)CC(=O)NCCN1CCOCC1 | -0.5% |
| CCOc1ccc(NC(=O)CN(C)S(=O)(=O)c2ccc3c(c2)CCC(=O)N3)cc1 | -0.4% |
| Cc1ccccc1NC(=O)CCS(=O)(=O)c1cccc2nonc12 | 2.7% |
| CCOc1ccccc1NC(=O)NCc1ccco1 | 11.3% |
| COc1ccc(C(CCN)c2ccc3c(c2)OCO3)cc1 (stereo unspecified) | 12.6% |
| CSc1ccc(CN(C)C(=O)c2cc(=O)c3ccccc3o2)cc1 | -0.8% |

| SMILES | inhibition |
| --- | --- |
| O=C(c1ccccc1[N+](=O)[O-])N1CCN(Cc2ccc3c(c2)OCO3)CC1 | 0.2% |
| CSc1c(CC(=O)Nc2ccccc2)n(C)c2ccccc12 | -1% |
| CCOC(=O)CCNC(=O)N1CCCC(N(C)CCc2ccc(OC)c(OC)c2)C1 (stereo unspecified) | 6.3% |
| N#C/C(=C/c1cn[nH]c1-c1ccc(Br)cc1)C(=O)O | 3% |
| Oc1ccc(Nc2nc(-c3ccccc3F)nc3ccccc23)cc1 | 7.7% |
| O=C1C(Cc2ccc(Br)cc2)SC(=Nc2ccccc2)N1c1ccccc1 (stereo unspecified) | 7.8% |
| Cc1cc(/C=C2\SC(=O)N(C)C2=O)c(C)n1-c1ccc(S(N)(=O)=O)cc1 | 5% |
| CC(C)(C)n1nnnc1C(c1cccs1)N(Cc1cccnc1)CC1CCCO1 (stereo unspecified) | 4.3% |
| Cc1ccccc1-n1cc(CNC(=O)CCc2nnc(CCc3ccccc3)o2)cn1 | 9.1% |
| O=C(CCS(=O)(=O)c1cccc2nonc12)N1CCOCC1 | -5.5% |
| COc1ccc(-c2csc3ncnc(Oc4cccc5ccc(C)nc45)c23)cc1 | 7.8% |
| COc1ccc(S(=O)(=O)NN(C)C)cc1N(C)S(=O)(=O)c1ccc(Cl)cc1 | 9.7% |
| CSc1nc(Cl)c(C#N)c(-c2ccc(C)cc2)n1 | 68.5% (active) |
| Cc1ccc(/C=C/C(=O)O)cc1S(=O)(=O)N1CCCc2ccccc21 | 9.5% |
| COCCN(CCOC)C(=S)Nc1ccccc1 | 12.7% |
| O=C(NC1CCCCC1)C(c1ccco1)N(C(=O)C(F)(F)F)C1CC1 (stereo unspecified) | -2.5% |
| ONC(=Nc1ccccc1)c1ccc(Cl)cc1 | 19.2% |
| Cc1ccc(S(=O)(=O)N2CCN(c3nc(C(C)C)c4c(c3C#N)CC(C)(C)OC4)CC2)cc1 | 2.3% |
| O=C1/C(=C/c2ccccc2)SC(=S)N1C1CCS(=O)(=O)C1 (stereo unspecified) | 9.4% |
| COC(=O)c1cccc(S(=O)(=O)N2CCC(c3nc4ccccc4o3)CC2)c1 | 4.8% |
| COc1ccc(Cl)cc1C(=O)NCCN(C)C | -0.9% |
| Cc1ccc(NC(=S)NNC(=O)c2c([N+](=O)[O-])c(C)nn2C)cc1 | -1.6% |
| CN(/C(=N/S(=O)(=O)c1ccccc1)c1ccccc1)S(=O)(=O)c1ccccc1 | 5.7% |
| CCOC(=O)C1CCCN(C(=O)C2CCC(CNS(=O)(=O)c3ccc(NC(C)=O)cc3)CC2)C1 (stereo unspecified) | -10.7% |

| SMILES | inhibition |
| --- | --- |
| O=C(O)COc1ccccc1/C=C1\SC(=Nc2ccc(F)cc2)N(c2ccc(F)cc2)C1=O | 12.7% |
| N#CCC(=O)Nc1ccc(C(=O)OCC(=O)Nc2ccccc2-c2ccccc2)cc1 | 6.7% |
| COc1cccc(-c2csc(N3CCN(Cc4ccccc4)CC3)n2)c1 | -6.9% |
| COc1ccc(NS(=O)(=O)c2ccc3nc(COc4ccc5ccccc5c4)[nH]c3c2)cc1 | 20.6% |
| CN1CCN(C(=O)c2cnn(-c3ccccc3)c2NC(=O)c2ccccc2Br)CC1 | 2.7% |
| O=C(NCc1ccco1)C(=O)NCC1OCCN1C(=O)c1ccc(Cl)cc1 (stereo unspecified) | 2.4% |
| COC(=O)c1ccccc1SCc1csc(C)n1 | 5.7% |
| CC(C)Nc1nc(Cl)nc(NCCOc2ccccc2)n1 | 1.4% |
| COc1ccc(-c2nnn(CC(=O)NCCc3ccc(OC)c(OC)c3)n2)cc1 | -2.6% |
| CCCCCn1c(=O)[nH]c2cc(C(=O)NCc3ccc4c(c3)OCO4)ccc2c1=O | 31.9% |
| O=C(Nc1ccnc(=O)[nH]1)c1sc2ccccc2c1Cl | 5.4% |
| COc1ccc(C2CCCN2CC(O)COc2ccccc2C(C)C)cc1 (stereo unspecified) | 5.6% |
| COc1ccc(C2c3ccc(O)cc3Oc3ncn(CCCO)c(=N)c32)cc1 (stereo unspecified) | 22% |
| Clc1cccc(-c2cc3nc4c(c(N5CCNCC5)n3n2)CCCC4)c1 | 90.4% (active) |
| CC(C(=O)Nc1cccnc1)n1cc([N+](=O)[O-])cn1 (stereo unspecified) | 9.4% |
| N=c1c(C(=O)NC2CCCC2)cc2c(=O)n3ccccc3nc2n1C1CCCC1 | 8.6% |
| Clc1ccccc1OCCCn1ccnc1 | -2.4% |
| O=C1NCCN(Cc2ccoc2)C1CC(=O)N(CCO)Cc1ccccc1 (stereo unspecified) | 1.1% |
| Cc1ccc(C(=O)C(C)OC(=O)c2ccccc2[N+](=O)[O-])cc1 (stereo unspecified) | 9.5% |
| COc1ccc(-c2noc(-c3ccccc3-c3ccccc3)n2)cc1 | 10.6% |
| NCC(O)COCCC12CC3CC(CC(C3)C1)C2 (stereo unspecified) | 5.8% |
| Cc1cc(C(=O)NCC23CC4CC(CC(C4)C2)C3)c(C)o1 | 72.6% (active) |
| CCCCCCOC(=O)c1ccc(NC(=O)c2cc(OC)c(OC)c(OC)c2Br)cc1 | -0.3% |
| O=C(c1ccc(Oc2ccc([N+](=O)[O-])cc2Cl)cc1)N1CCCC1 | -12.4% |
